# PubChem BioAssay (NCATS)
# Records with an inconclusive call do not appear. Where a call stands in place of a potency, no number is given. Activity calls are given as the source filed them. Unless noted, calls follow the shape of the dose curve; as a rule, active = well fitted curve in the direction sought with a large enough effect; inconclusive = small, poorly fitted or top-dose-only effect, or another doubt; inactive = no such curve, though single readings can be large; an effect the other way counts as inactive or inconclusive.
# How the values were obtained:
# [1] = qHTS for differential inhibitors of proliferation of Plasmodium falciparum line D10 (AID 1877);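 also: parasites grown with compound for 72 h before DNA staining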
# [2] = qHTS for differential inhibitors of proliferation of Plasmodium falciparum line W2 (AID 1883); conditions: Potency: Plasmodium falciparum W2 proliferation inhibition;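 also: parasites grown with compound for 72 h before lysis and staining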; also: potency is read from the fitted curve at half-maximal effect
# [3] = qHTS for differential inhibitors of proliferation of Plasmodium falciparum line HB3 (AID 1886); conditions: Potency: Plasmodium falciparum HB3 proliferation inhibition;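 also: parasites grown with compound for 72 h before SYBR Green readout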; also: potency is read from the fitted curve at half-maximal effect
# [4] = qHTS Assay for Modulators of Human Peripheral Myelin Protein 22 (PMP22) Expression/Activity (AID 1967; active = well fitted curve in the direction sought with a large enough effect in the signal ratio; the % refers to the signal ratio)
# Procedure, shortened: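 Mouse MSC80 Schwann line, Pmp22 promoter–CBG68 reporter, EF-alpha–CBR internal control. 24h compound exposure, 37 °C/5% CO2, DMEM + 10% FBS. Readout: corrected green/red luminescence ratio, normalized to untreated cells; concentration-response curves fitted and classified.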
# [5] = molecular target: Ferritin light chain (Equus caballus) (UniProt P02791); assay: qHTS Validation Assay for Identification of Novel General Anesthetics (AID 2323); also: series mostly up to about 77 µM
# Procedure, shortened: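 10 uM horse-spleen apoferritin + 1-AMA (50% saturated, PBS); cpd pin-transferred, 10 min RT. Ex 380/Em 535 nm endpoint. Activity normalized between free 1-AMA and 1-AMA/apoferritin; 4-parameter Hill fit of concentration-response.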
# [6] = molecular target: ATP-dependent DNA helicase Q1 (Homo sapiens) (UniProt P46063); assay: qHTS Validation Assay for Inhibitors of RecQ-Like Dna Helicase 1 (RECQ1) (AID 2353); also: potency is read from the fitted curve at half-maximal effect
# Procedure, shortened: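 RECQ1T1 50 nM; forked duplex (20 bp + 30-nt ss tails) 200 nM, ATP 2 mM final; pH 8.0, 2 mM MgCl2, 2.5 ug/ml poly(dI-dC); 15 min compound preincubation; discontinuous kinetic read over 2 h at RT.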
# [7] = molecular target: Lysosomal alpha-glucosidase (Homo sapiens) (UniProt P10253); assay: Confirmation of Inhibitors and Activators of Purified Human alpha-Glucosidase (AID 2115; active = well fitted curve in either direction with a large enough effect); conditions: purified human GAA enzyme activity
# Description: NIH Chemical Genomics Center [NCGC]
# NIH Molecular Libraries Probe Production centers Network [MLPCN]
# Assay Submitter (PI): Wei Zheng
# Alpha-glucosidase is responsible for hydrolysis of terminal, non-reducing 1,4-linked alpha-D-glucose residues with release of alpha-D-glucose. It is a lysosomal hydrolase that is required for the degradation of a small percentage (1-3%) of cellular glycogen in human. Deficiency of this enzyme results in glycogen-storage disease type II (GSDII), also referred to as Pompe disease, an autosomal recessive disorder. Structurally normal glycogen is accumulated in lysosomes and cytoplasm in affected patients, primarily in muscle tissues. Excessive glycogen storage within lysosomes may interrupt normal functioning of other organelles and leads to cellular injury. In turn, this leads to enlargement and dysfunction of the entire organ involved (eg, cardiomyopathy and muscle weakness). […]
# This is a fluorogenic enzyme assay with 4-methylumbelliferyl-alpha-D-[…] as the substrate and human […] as the enzyme preparation. […] 4-methyllumbelliferone, can be excited at 365 nm and emits at 440 nm which can be detected by a standard fluorescence plate reader. […] The AC50 values were determined from concentration-response data modeled with the standard Hill equation. […]
# (6) Detect the assay plate in a ViewLux plate reader (PerkinElmer) with Ex=365 nm and Em=440nm. […]
# [8] = molecular target: RecQ-like DNA helicase BLM (Homo sapiens) (UniProt P54132); assay: qHTS Validation Assay for Inhibitors of Bloom's syndrome helicase (BLM) (AID 2364); also: potency is read from the fitted curve at half-maximal effect
# Procedure, shortened: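 50 nM BLM preincubated 15 min at room temperature with compound in pH 8.0 Tris buffer containing 2.5 ug/ml poly(dI-dC); started with 200 nM TAMRA/BHQ-2 forked duplex and 2 mM ATP (final). Unwinding read as TAMRA fluorescence increase, two reads 2 h apart.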
# [9] = qHTS for differential inhibitors of proliferation of Plasmodium falciparum line Dd2 (AID 1882); conditions: Potency: Plasmodium falciparum Dd2 proliferation inhibition;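 also: series mostly up to about 29 µM; compound exposure of 72 h on infected erythrocytes; nearly all actives have a fitted effect of over 65% in size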
# Procedure, shortened: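 RBC culture, 0.3% parasitemia / 2.5% Hct final; cpd added by pin tool in DMSO; 72 h, 37 C, 5% CO2; lysis buffer + SYBR Green I, o/n RT dark; FI 485/535; norm. to artemisinin 0.29 uM and DMSO.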
# Sequence of RecQ-like DNA helicase BLM (Homo sapiens) (P54132 whole entry, looked up): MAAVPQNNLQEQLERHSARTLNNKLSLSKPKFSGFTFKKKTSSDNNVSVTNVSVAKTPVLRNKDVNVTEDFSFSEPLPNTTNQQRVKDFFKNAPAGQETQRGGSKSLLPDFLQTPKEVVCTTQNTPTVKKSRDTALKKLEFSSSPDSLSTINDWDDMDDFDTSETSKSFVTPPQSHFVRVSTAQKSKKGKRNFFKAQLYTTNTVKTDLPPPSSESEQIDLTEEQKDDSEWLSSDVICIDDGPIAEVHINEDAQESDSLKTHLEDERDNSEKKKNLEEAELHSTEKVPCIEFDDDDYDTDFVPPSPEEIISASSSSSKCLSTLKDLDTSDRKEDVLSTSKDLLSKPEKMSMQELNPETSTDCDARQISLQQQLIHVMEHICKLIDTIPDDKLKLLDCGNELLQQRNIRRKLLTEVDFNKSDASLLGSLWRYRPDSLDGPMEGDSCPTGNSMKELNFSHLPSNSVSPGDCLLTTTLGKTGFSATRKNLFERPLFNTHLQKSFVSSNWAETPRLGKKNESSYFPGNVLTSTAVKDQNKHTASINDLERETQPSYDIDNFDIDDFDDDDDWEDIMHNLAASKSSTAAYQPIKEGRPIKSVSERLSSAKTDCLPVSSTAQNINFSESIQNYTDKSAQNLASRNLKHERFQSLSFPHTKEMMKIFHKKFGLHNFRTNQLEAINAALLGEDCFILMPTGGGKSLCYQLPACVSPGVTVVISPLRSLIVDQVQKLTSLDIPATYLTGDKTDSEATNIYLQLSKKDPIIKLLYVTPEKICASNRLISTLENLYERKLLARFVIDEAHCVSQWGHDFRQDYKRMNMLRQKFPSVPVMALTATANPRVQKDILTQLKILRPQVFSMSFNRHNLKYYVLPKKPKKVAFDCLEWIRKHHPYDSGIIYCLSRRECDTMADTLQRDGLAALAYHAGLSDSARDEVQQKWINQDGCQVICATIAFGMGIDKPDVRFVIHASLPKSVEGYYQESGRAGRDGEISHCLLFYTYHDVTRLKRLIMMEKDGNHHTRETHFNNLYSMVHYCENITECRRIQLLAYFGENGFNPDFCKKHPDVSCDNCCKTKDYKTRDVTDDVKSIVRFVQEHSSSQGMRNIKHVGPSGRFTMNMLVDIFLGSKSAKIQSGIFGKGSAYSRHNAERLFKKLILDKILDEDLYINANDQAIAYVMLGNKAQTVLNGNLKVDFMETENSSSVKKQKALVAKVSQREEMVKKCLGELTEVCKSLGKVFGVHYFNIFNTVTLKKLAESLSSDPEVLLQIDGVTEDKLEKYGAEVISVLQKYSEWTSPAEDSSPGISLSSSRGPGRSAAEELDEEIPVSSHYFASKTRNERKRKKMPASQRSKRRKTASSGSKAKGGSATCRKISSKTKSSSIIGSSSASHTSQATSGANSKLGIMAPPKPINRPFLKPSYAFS
# Sequence of ATP-dependent DNA helicase Q1 (Homo sapiens) (P46063 whole entry, looked up): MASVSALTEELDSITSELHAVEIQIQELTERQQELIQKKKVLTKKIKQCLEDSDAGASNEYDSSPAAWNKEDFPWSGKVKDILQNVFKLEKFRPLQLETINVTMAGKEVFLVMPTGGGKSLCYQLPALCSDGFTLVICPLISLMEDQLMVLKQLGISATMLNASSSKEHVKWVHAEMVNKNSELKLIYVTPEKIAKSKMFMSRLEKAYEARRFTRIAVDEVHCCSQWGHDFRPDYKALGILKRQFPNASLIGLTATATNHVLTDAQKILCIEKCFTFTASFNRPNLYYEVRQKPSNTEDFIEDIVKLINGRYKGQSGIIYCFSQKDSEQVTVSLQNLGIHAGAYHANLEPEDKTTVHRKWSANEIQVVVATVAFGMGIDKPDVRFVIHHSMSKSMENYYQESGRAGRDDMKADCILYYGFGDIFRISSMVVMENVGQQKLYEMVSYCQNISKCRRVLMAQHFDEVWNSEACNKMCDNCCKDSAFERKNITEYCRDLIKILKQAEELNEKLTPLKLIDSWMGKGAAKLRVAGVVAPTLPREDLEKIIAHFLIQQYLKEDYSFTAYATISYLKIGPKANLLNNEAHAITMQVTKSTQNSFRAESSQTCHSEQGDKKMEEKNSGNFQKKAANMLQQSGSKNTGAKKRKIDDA
# Sequence of Ferritin light chain (Equus caballus) (P02791 2-175 limits assumed): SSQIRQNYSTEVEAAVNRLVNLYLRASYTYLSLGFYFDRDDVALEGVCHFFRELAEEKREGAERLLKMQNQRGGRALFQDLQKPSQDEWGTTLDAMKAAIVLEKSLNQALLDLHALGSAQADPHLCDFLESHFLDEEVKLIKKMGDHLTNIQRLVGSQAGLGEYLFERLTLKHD
compound,measurement,setting,value
CC1CCN(CC[C@H]2CCCN2S(=O)(=O)c2cccc(O)c2)CC1,Potency,[1],inactive
same,Potency,[2],8.91 µM (active)
same,Potency,[3],inactive
same,outcome,[4],inactive
same,Potency,[5],inactive
same,Potency,[6],inactive
OC[C@H]1NC[C@@H](O)[C@@H]1O,Potency,[1],inactive
same,Potency,[2],inactive
same,Potency,[3],inactive
same,outcome,[4],inactive
same,outcome,[7],inactive
same,Potency,[5],inactive
same,Potency,[6],inactive
same,Potency,[8],inactive
C=CC1(C)CC(=O)C2(O)C(C)(O1)C(OC(C)=O)C(O)C1C(C)(C)CCC(O)C12C (stereo not drawn),Potency,[1],inactive
same,Potency,[9],inactive
same,Potency,[5],inactive
same,Potency,[6],inactive
CC[N+](CC)(CC)CC(=O)Nc1c(C)cccc1C,Potency,[1],inactive
same,Potency,[2],inactive
same,Potency,[3],inactive
same,outcome,[4],inactive
same,Potency,[5],inactive
same,Potency,[6],inactive
Cc1ccc([N+](=O)[O-])cc1S(=O)(=O)N(C)C,Potency,[1],inactive
same,Potency,[2],inactive
same,Potency,[3],inactive
same,outcome,[4],inactive
same,Potency,[6],inactive
same,Potency,[8],inactive
N[C@H]1CONC1=O,Potency,[1],inactive
same,Potency,[2],inactive
same,Potency,[3],inactive
same,Potency,[5],inactive
same,Potency,[6],inactive
O=S(=O)(c1cccc2c(Cl)cccc12)N1CCCNCC1,Potency,[2],1.58 µM (active)
same,Potency,[5],inactive
same,Potency,[6],inactive
same,Potency,[8],inactive
O=C(O)C1CCNCC1,Potency,[5],inactive
same,Potency,[6],inactive
same,Potency,[8],inactive
S=C(S)N1CCCC1,Potency,[5],inactive
same,Potency,[6],inactive
same,Potency,[8],inactive
Nc1nc2ccc(Cl)cc2c2nc(-c3ccco3)nn12,Potency,[6],inactive
same,Potency,[8],inactive
O=c1[nH]c2ccccc2c2ccccc12,Potency,[9],inactive
same,Potency,[3],inactive
same,Potency,[5],inactive
same,Potency,[6],inactive
CCC(=O)N1CCN(C(=O)c2ccccc2)CC1,Potency,[9],inactive
same,outcome,[4],inactive
same,Potency,[5],inactive
same,Potency,[6],inactive
Cc1ccc2c(c1)C(N1CCN(C)CC1)=Nc1cccnc1N2,Potency,[2],7.08 µM (active)
same,Potency,[3],inactive
same,outcome,[4],inactive
same,Potency,[5],inactive
same,Potency,[6],inactive
Cn1cc(C(=O)OCC2CCN(CCNS(C)(=O)=O)CC2)c2ccccc21,Potency,[2],8.91 µM (active)
same,Potency,[5],inactive
same,Potency,[6],inactive
same,Potency,[8],inactive
O=C(O)C1=CC(=C(c2ccc(O)c(C(=O)O)c2)c2ccc(O)c(C(=O)O)c2)C=CC1=O,Potency,[9],inactive
same,Potency,[8],0.794 µM (active)
O=C(OCCN1CCOCC1)C1(c2ccccc2)CCCCC1,Potency,[2],4.47 µM (active)
same,outcome,[4],inactive
same,Potency,[5],inactive
same,Potency,[6],inactive
same,Potency,[8],inactive
CCCCCCCCCC[Si](C)(C)CCC(=O)NC(Cc1ccc(C)cc1)c1ccccc1 (stereo not drawn),Potency,[6],inactive
Cc1ccccc1/C=C/C1=NCCN1,Potency,[2],12.6 µM (active)
same,Potency,[3],12.6 µM (active)
same,Potency,[5],inactive
same,Potency,[6],inactive
same,Potency,[8],inactive
NC(N)=NC(N)=Nc1ccccc1,Potency,[9],inactive
same,outcome,[4],inactive
same,Potency,[5],inactive
same,Potency,[6],inactive
NCCNS(=O)(=O)c1cccc2c(Cl)cccc12,Potency,[2],6.31 µM (active)
same,Potency,[6],inactive
same,Potency,[8],inactive
O=C(c1ccc2c(c1)OCCO2)N1CCCCC1,Potency,[9],inactive
same,outcome,[4],inactive
same,Potency,[8],inactive
COc1ccccc1N1CCN(CCN(C(=O)c2ccc(F)cc2)c2ccccn2)CC1,Potency,[2],8.91 µM (active)
same,Potency,[5],inactive
same,Potency,[6],inactive
COc1cc(/C=C(\C#N)C(=O)c2ccc(O)c(O)c2)cc(I)c1O,Potency,[9],inactive
same,Potency,[6],4.47 µM (active)
same,Potency,[8],10 µM (active)
Cn1c(=O)c2[nH]c(-c3ccc(S(=O)(=O)O)cc3)nc2n(C)c1=O,Potency,[9],inactive
same,outcome,[4],inactive
same,Potency,[6],inactive
same,Potency,[8],inactive
OC[C@H]1O[C@@H](n2cnc3cncnc32)[C@H](O)[C@@H]1O,Potency,[9],inactive
same,outcome,[4],inactive
same,Potency,[5],inactive
same,Potency,[6],inactive
Cn1c(=O)c2c(nc(/C=C/c3cccc(Cl)c3)n2C)n(C)c1=O,Potency,[2],11.2 µM (active)
same,Potency,[3],12.6 µM (active)
same,Potency,[6],inactive
COc1cccc(OC)c1OCCNCC1CSc2ccccc2O1 (stereo not drawn),Potency,[2],3.98 µM (active)
same,Potency,[3],12.6 µM (active)
same,Potency,[5],inactive
same,Potency,[6],inactive
same,Potency,[8],inactive
CC(=O)O[C@H]1CC2(C)[C@@H](C[C@@H](O)[C@H]3[C@@]4(C)CC[C@@H](O)[C@@H](C)[C@@H]4CC[C@@]32C)C1=C(CCC=C(C)C)C(=O)O (stereo partly drawn),Potency,[2],10 µM (active)
same,outcome,[4],inactive
same,Potency,[5],inactive
same,Potency,[6],inactive
same,Potency,[8],inactive
O=c1[nH]c(=O)c2nc3ccccc3nc2[nH]1,Potency,[9],inactive
same,Potency,[3],inactive
same,Potency,[5],inactive
same,Potency,[6],inactive
COc1ccccc1N1CCN(CCCNc2c(C)c(=O)n(C)c(=O)n2C)CC1,Potency,[2],8.91 µM (active)
same,Potency,[5],inactive
same,Potency,[6],inactive
same,Potency,[8],inactive
O=C1NC(=O)c2cc(Nc3ccccc3)c(Nc3ccccc3)cc21,Potency,[2],10 µM (active)
same,Potency,[3],8.91 µM (active)
same,Potency,[6],inactive
OC1(c2ccc(Cl)cc2)CCN(Cc2c[nH]c3ccccc23)CC1,Potency,[5],inactive
same,Potency,[6],inactive
same,Potency,[8],inactive
COc1cc([C@@H]2c3cc4c(cc3[C@H](O)C3COC(=O)[C@@H]32)OCO4)cc(OC)c1OC (stereo partly drawn),outcome,[4],inactive
same,Potency,[5],inactive
same,Potency,[6],inactive
same,Potency,[8],inactive
CCN(CC)CCCCCCCCOC(=O)c1cc(OC)c(OC)c(OC)c1,Potency,[2],3.55 µM (active)
same,Potency,[5],inactive
same,Potency,[6],inactive
same,Potency,[8],inactive
CCCn1c(=O)c2[nH]c(C3CCCC3)nc2n(CCC)c1=O,Potency,[9],inactive
same,Potency,[3],inactive
same,Potency,[5],inactive
same,Potency,[6],inactive
same,Potency,[8],inactive
C=C1C(=O)O[C@@H]2[C@H]3O[C@]3(C)CCC=C(C)CC[C@@H]12,Potency,[2],10 µM (active)
same,Potency,[3],11.2 µM (active)
same,Potency,[6],inactive
same,Potency,[8],inactive
CC(/C=C/c1cccc(Oc2ccc(F)cc2)c1)N(O)C(N)=O (stereo not drawn),Potency,[2],10 µM (active)
same,Potency,[6],inactive
N[C@@H](Cc1c[nH]c2ccccc12)C(=O)O,Potency,[5],inactive
same,Potency,[6],inactive
CC[C@H](NC(=O)c1c(C)c(-c2ccccc2)nc2ccccc12)c1ccccc1,Potency,[2],8.91 µM (active)
same,Potency,[3],12.6 µM (active)
same,Potency,[5],inactive
same,Potency,[6],inactive
N=C(N)SCCN,Potency,[9],inactive
same,outcome,[4],inactive
same,Potency,[6],inactive
same,Potency,[8],inactive
O=C1Nc2ccc(I)cc2/C1=C/c1cc(Br)c(O)c(Br)c1,Potency,[2],15.8 µM (active)
same,Potency,[3],10 µM (active)
same,Potency,[6],inactive
O=C1OC(=O)C2C3CCC(O3)C12 (stereo not drawn),Potency,[9],inactive
same,Potency,[6],inactive
same,Potency,[8],inactive
NOCC(=O)O,Potency,[9],inactive
same,outcome,[4],inactive
same,Potency,[5],inactive
same,Potency,[6],inactive
same,Potency,[8],inactive
